# Laboratory results from paper PMC8384837, “Expanding the binding specificity for RNA recognition by a PUF domain”.
# How the values were obtained:
# Assay in all cases: yeast three-hybrid, YBZ-1, SC-Leu-His + 0.5 mM 3-AT, 4 days
# Details in all cases: tags: N-Gal4 AD-HA kept; label: inside an RPR1-promoter hybrid RNA with tandem MS2 sites; ssRNA
# PUM1 PUF domain R8-QYG = PUM1 PUF domain R8-QYG (Homo sapiens, UniProt Q14671 828-1176, N1122Q;Q1126G)
# Outline: (§1)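 The interaction score is the log change in variant frequency from input to selection. Scores were computed in log2 with a pseudocount of 1 for absent variants, using Illumina sequencing of PCR-amplified repeat regions. The input came from four days on SC-Leu and the selection from four days on SC-Leu-His + 0.5 mM 3-AT. The cells were strain YBZ-1 (LexA–MS2 coat fusion, HIS3 reporter) co-expressing Pumilio-1 PUF domain libraries and matching RNA elements from a centromeric plasmid.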
# PUM1 PUF domain R8-QWF = PUM1 PUF domain R8-QWF (Homo sapiens, UniProt Q14671 828-1176, N1122Q;Y1123W;Q1126F)
# Outline: as §1
# PUM1 PUF domain R1-MWR = PUM1 PUF domain R1-MWR (Homo sapiens, UniProt Q14671 828-1176, S863M;R864W;Q867R)
# Outline: as §1
# PUM1 PUF domain R1-NCS = PUM1 PUF domain R1-NCS (Homo sapiens, UniProt Q14671 828-1176, S863N;R864C;Q867S)
# Outline: as §1
# PUM1 PUF domain R1-CRR = PUM1 PUF domain R1-CRR (Homo sapiens, UniProt Q14671 828-1176, S863C;Q867R)
# Outline: as §1
# PUM1 PUF domain R3-FRA = PUM1 PUF domain R3-FRA (Homo sapiens, UniProt Q14671 828-1176, C935F;Q939A)
# Outline: as §1
# PUM1 PUF domain R3-LSS = PUM1 PUF domain R3-LSS (Homo sapiens, UniProt Q14671 828-1176, C935L;R936S;Q939S)
# Outline: as §1
# PUM1 PUF domain R6-TRE = biological target: T1, PUM1 PUF domain R6-TRE (Homo sapiens, UniProt Q14671 828-1176, N1043T;Y1044R;Q1047E)
# T1 sequence: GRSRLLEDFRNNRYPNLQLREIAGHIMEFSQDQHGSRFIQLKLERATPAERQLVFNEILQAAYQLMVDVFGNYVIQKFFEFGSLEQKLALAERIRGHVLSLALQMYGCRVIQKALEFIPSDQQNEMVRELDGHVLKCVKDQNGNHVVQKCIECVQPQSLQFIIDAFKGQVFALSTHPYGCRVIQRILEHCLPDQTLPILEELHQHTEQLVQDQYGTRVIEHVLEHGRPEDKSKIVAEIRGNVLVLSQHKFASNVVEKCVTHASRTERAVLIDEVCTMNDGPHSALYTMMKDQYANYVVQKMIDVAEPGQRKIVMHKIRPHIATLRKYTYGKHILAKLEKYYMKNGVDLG
# Outline: as §1
# PUM1 PUF domain R3-PHL = PUM1 PUF domain R3-PHL (Homo sapiens, UniProt Q14671 828-1176, C935P;R936H;Q939L)
# Outline: as §1
# PUM1 PUF domain R4-TPA = PUM1 PUF domain R4-TPA (Homo sapiens, UniProt Q14671 828-1176, N971T;H972P;Q975A)
# Outline: as §1
# PUM1 PUF domain R2-LWL = PUM1 PUF domain R2-LWL (Homo sapiens, UniProt Q14671 828-1176, N899L;Y900W;Q903L)
# Outline: as §1
# PUM1 PUF domain R7-ISR = PUM1 PUF domain R7-ISR (Homo sapiens, UniProt Q14671 828-1176, S1079I;N1080S;E1083R)
# Outline: as §1
# PUM1 PUF domain R4-MNA = PUM1 PUF domain R4-MNA (Homo sapiens, UniProt Q14671 828-1176, N971M;H972N;Q975A)
# Outline: as §1
# PUM1 PUF domain R4-SQS = PUM1 PUF domain R4-SQS (Homo sapiens, UniProt Q14671 828-1176, N971S;H972Q;Q975S)
# Outline: as §1
# PUM1 PUF domain R2-KRA = PUM1 PUF domain R2-KRA (Homo sapiens, UniProt Q14671 828-1176, N899K;Y900R;Q903A)
# Outline: as §1
# PUM1 PUF domain R5-STR = PUM1 PUF domain R5-STR (Homo sapiens, UniProt Q14671 828-1176, C1007S;R1008T;Q1011R)
# Outline: as §1
# PUM1 PUF domain R5-AFF = PUM1 PUF domain R5-AFF (Homo sapiens, UniProt Q14671 828-1176, C1007A;R1008F;Q1011F)
# Outline: as §1
# PUM1 PUF domain R5-CRR = PUM1 PUF domain R5-CRR (Homo sapiens, UniProt Q14671 828-1176, Q1011R)
# Outline: as §1
# PUM1 PUF domain R5-KRN = PUM1 PUF domain R5-KRN (Homo sapiens, UniProt Q14671 828-1176, C1007K;Q1011N)
# Outline: as §1
# PUM1 PUF domain R5-KNS = PUM1 PUF domain R5-KNS (Homo sapiens, UniProt Q14671 828-1176, C1007K;R1008N;Q1011S)
# Outline: as §1
# Sequence of PUM1 PUF domain R4-TPA (Q14671 828-1176 N971T/H972P/Q975A): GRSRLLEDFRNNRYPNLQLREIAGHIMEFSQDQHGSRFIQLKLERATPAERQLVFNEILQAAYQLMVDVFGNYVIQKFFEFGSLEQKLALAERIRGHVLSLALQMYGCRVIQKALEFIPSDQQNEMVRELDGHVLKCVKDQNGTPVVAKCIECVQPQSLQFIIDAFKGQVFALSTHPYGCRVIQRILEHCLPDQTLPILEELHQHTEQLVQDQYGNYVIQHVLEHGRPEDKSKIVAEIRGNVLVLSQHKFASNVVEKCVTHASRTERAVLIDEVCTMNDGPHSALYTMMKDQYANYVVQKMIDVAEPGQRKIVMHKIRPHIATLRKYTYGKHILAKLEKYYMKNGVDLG
sequence,measurement,setting,value
GGCUAGAACUAGUGGAUCCCCCGGCGCCCGGCGGCUCGAGCCCGGGUAAGCGUAAAUAGUCUGCAUGCCGCCGGGCGCCAUGCCUGCAGGUCGACUCUAGAAAACAUG,binding signal,PUM1 PUF domain R8-QYG,3.1 log2 enrichment (interaction score)
same,binding signal,PUM1 PUF domain R8-QWF,2.87 log2 enrichment (interaction score)
GGCUAGAACUAGUGGAUCCCCCGGCGCCCGGCGGCUCGAGCCCGGGUAAGUGUAAAUUGUCUGCAUGCCGCCGGGCGCCAUGCCUGCAGGUCGACUCUAGAAAACAUG,binding signal,PUM1 PUF domain R1-MWR,3.06 log2 enrichment (interaction score)
same,binding signal,PUM1 PUF domain R1-NCS,3.38 log2 enrichment (interaction score)
same,binding signal,PUM1 PUF domain R1-CRR,0.67 log2 enrichment (interaction score)
GGCUAGAACUAGUGGAUCCCCCGGCGCCCGGCGGCUCGAGCCCGGGUAAGUGUAAGUAGUCUGCAUGCCGCCGGGCGCCAUGCCUGCAGGUCGACUCUAGAAAACAUG,binding signal,PUM1 PUF domain R3-FRA,5.49 log2 enrichment (interaction score)
same,binding signal,PUM1 PUF domain R3-LSS,5.06 log2 enrichment (interaction score)
GGCUAGAACUAGUGGAUCCCCCGGCGCCCGGCGGCUCGAGCCCGGGUAAGUGGAAAUAGUCUGCAUGCCGCCGGGCGCCAUGCCUGCAGGUCGACUCUAGAAAACAUG,binding signal,PUM1 PUF domain R6-TRE,5.05 log2 enrichment (interaction score)
GGCUAGAACUAGUGGAUCCCCCGGCGCCCGGCGGCUCGAGCCCGGGUAAGUGUAAAUCGUCUGCAUGCCGCCGGGCGCCAUGCCUGCAGGUCGACUCUAGAAAACAUG,binding signal,PUM1 PUF domain R1-MWR,3.03 log2 enrichment (interaction score)
same,binding signal,PUM1 PUF domain R1-CRR,2.5 log2 enrichment (interaction score)
GGCUAGAACUAGUGGAUCCCCCGGCGCCCGGCGGCUCGAGCCCGGGUAAGUGUAAUUAGUCUGCAUGCCGCCGGGCGCCAUGCCUGCAGGUCGACUCUAGAAAACAUG,binding signal,PUM1 PUF domain R3-FRA,1.3 log2 enrichment (interaction score)
same,binding signal,PUM1 PUF domain R3-PHL,4.16 log2 enrichment (interaction score)
same,binding signal,PUM1 PUF domain R3-LSS,3.25 log2 enrichment (interaction score)
GGCUAGAACUAGUGGAUCCCCCGGCGCCCGGCGGCUCGAGCCCGGGUAAGUGUACAUAGUCUGCAUGCCGCCGGGCGCCAUGCCUGCAGGUCGACUCUAGAAAACAUG,binding signal,PUM1 PUF domain R4-TPA,3.56 log2 enrichment (interaction score)
GGCUAGAACUAGUGGAUCCCCCGGCGCCCGGCGGCUCGAGCCCGGGUAAGUGUAAAAAGUCUGCAUGCCGCCGGGCGCCAUGCCUGCAGGUCGACUCUAGAAAACAUG,binding signal,PUM1 PUF domain R2-LWL,6.07 log2 enrichment (interaction score)
GGCUAGAACUAGUGGAUCCCCCGGCGCCCGGCGGCUCGAGCCCGGGUAAGUUUAAAUAGUCUGCAUGCCGCCGGGCGCCAUGCCUGCAGGUCGACUCUAGAAAACAUG,binding signal,PUM1 PUF domain R7-ISR,5.98 log2 enrichment (interaction score)
GGCUAGAACUAGUGGAUCCCCCGGCGCCCGGCGGCUCGAGCCCGGGUAAGUGUAUAUAGUCUGCAUGCCGCCGGGCGCCAUGCCUGCAGGUCGACUCUAGAAAACAUG,binding signal,PUM1 PUF domain R4-MNA,4.12 log2 enrichment (interaction score)
same,binding signal,PUM1 PUF domain R4-TPA,4.12 log2 enrichment (interaction score)
same,binding signal,PUM1 PUF domain R4-SQS,0.2 log2 enrichment (interaction score)
GGCUAGAACUAGUGGAUCCCCCGGCGCCCGGCGGCUCGAGCCCGGGUAAGUGUAAAGAGUCUGCAUGCCGCCGGGCGCCAUGCCUGCAGGUCGACUCUAGAAAACAUG,binding signal,PUM1 PUF domain R2-KRA,4.63 log2 enrichment (interaction score)
GGCUAGAACUAGUGGAUCCCCCGGCGCCCGGCGGCUCGAGCCCGGGUAAGUGUAAAUAGUCUGCAUGCCGCCGGGCGCCAUGCCUGCAGGUCGACUCUAGAAAACAUG,binding signal,PUM1 PUF domain R2-LWL,1.87 log2 enrichment (interaction score)
same,binding signal,PUM1 PUF domain R8-QYG,3.24 log2 enrichment (interaction score)
same,binding signal,PUM1 PUF domain R5-STR,1.08 log2 enrichment (interaction score)
same,binding signal,PUM1 PUF domain R5-AFF,2.83 log2 enrichment (interaction score)
same,binding signal,PUM1 PUF domain R4-TPA,3.35 log2 enrichment (interaction score)
same,binding signal,PUM1 PUF domain R4-SQS,2.72 log2 enrichment (interaction score)
same,binding signal,PUM1 PUF domain R5-CRR,2.75 log2 enrichment (interaction score)
same,binding signal,PUM1 PUF domain R8-QWF,2.1 log2 enrichment (interaction score)
GGCUAGAACUAGUGGAUCCCCCGGCGCCCGGCGGCUCGAGCCCGGGUAAGUGUCAAUAGUCUGCAUGCCGCCGGGCGCCAUGCCUGCAGGUCGACUCUAGAAAACAUG,binding signal,PUM1 PUF domain R5-KRN,4.24 log2 enrichment (interaction score)
same,binding signal,PUM1 PUF domain R5-STR,5.88 log2 enrichment (interaction score)
same,binding signal,PUM1 PUF domain R5-KNS,4.54 log2 enrichment (interaction score)
same,binding signal,PUM1 PUF domain R5-CRR,4.63 log2 enrichment (interaction score)
